MPTP inh: inhibitors of mitochondrial permeability transition pore; isolated mouse mitochondria, Ca2+ swelling absorbance, 30 min; 1.4% of 360,000 active; inhibition, % at 10 µM;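 active means inhibition of 50% or more, scaled per plate between neutral and stimulator controls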;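 further: 0% = DMSO wells given calcium and 100% = 1 mM EGTA wells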
CSC inhib: blocks cancer stem cells | inhibition, % at 7.5 µM | 1.1% of 300,000 active | cancer stem cell-like cells viability, luminescence | AID 2717; in the data active means inhibition above about 75%; tested in HMLE shEcad cells
Mdm2 MdmX PPI: human Mdm2/MdmX binding inhibition | O15151+Q00987 | SaOS-2 split-luciferase Mdm2/MdmX complementation, luminescence | inhibition, % at 8 µM | 3% of 330,000 active | AID 485346;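 active means inhibition of at least 50% at 8 µM in the primary screen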
Target sequence (O15151 whole entry, looked up): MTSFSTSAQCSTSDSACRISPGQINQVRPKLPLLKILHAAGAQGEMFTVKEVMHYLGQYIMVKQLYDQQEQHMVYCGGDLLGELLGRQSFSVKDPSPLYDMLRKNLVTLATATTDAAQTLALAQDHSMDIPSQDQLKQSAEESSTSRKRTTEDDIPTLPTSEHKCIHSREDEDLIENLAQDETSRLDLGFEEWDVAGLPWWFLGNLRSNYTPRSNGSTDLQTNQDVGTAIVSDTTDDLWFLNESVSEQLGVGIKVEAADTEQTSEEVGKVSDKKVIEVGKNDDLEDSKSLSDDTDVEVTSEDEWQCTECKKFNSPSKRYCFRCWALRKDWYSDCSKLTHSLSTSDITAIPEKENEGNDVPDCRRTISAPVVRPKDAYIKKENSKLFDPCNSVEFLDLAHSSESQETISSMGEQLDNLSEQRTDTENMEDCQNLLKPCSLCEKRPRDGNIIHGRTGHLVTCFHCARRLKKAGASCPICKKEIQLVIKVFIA
Target sequence (Q00987 whole entry, looked up): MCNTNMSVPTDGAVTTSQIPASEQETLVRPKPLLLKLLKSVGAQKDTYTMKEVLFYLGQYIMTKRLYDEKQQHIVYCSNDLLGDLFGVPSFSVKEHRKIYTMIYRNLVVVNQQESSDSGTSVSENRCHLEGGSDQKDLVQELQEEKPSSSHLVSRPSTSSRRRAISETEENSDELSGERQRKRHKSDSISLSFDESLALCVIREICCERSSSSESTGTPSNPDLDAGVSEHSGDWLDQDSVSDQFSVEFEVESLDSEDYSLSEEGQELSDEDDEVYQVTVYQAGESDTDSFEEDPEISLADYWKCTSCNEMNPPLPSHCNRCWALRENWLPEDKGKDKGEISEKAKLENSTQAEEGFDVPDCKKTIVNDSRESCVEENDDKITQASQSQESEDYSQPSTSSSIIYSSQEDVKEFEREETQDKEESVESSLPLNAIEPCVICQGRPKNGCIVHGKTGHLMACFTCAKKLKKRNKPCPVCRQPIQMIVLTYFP
NR3A LBD binder: modulates the human NR3A ligand-binding domain; NR3A LBD differential scanning fluorimetry, Tm shift; 0% = protein alone, 100% = glycine-bound protein; Tm shift relative to glycine control, % at 25 µM; 2.5% of 340,000 active; AID 1259313;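 active means melting temperature shift of at least 10% of the positive control shift, at one fixed dose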
Beta apoptosis: blocks beta cell apoptosis. protection from apoptosis, % (concentration not given with the values). 0.8% of 300,000 active. INS-1E cytokine-induced death, ATP luminescence, 48 h; percent of positive-control rescue, neutral wells zero;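 active means Every replicate reaches about 75%, or at least half do and their mean reaches it too, limit read from the data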;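 further: 0% = cytokine-treated negative control wells and 100% = positive control rescue; higher means more ATP so stronger rescue from cytokine killing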
SKKanGAS inh: blocks kanamycin growth of S. pyogenes SKKanGAS strain; BacTiter-Glo, 6 h; inhibition, % at 7.5 µM; 1.3% of 300,000 active;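 active means mean replicate score, as percent of positive control median, at least 50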;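 further: strain carries kanamycin resistance gene driven by streptokinase promoter and grows in 40 µg/ml kanamycin; loss of luminescence reflects streptokinase promoter inhibition or plain growth inhibition; 0% = median of DMSO wells and 100% = positive control at its reference dose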
Mdm2 MdmX conf: human Mdm2/MdmX binding inhibition, confirmed. shares compounds with Mdm2 MdmX PPI. luminescent assay. inhibition, % at 8 µM. 55% of 10,000 active. AID 489028; in the data active means inhibition above about 40%
Full FLuc ctr: counter-screen for Mdm2/MdmX inhibitors: full-length luciferase | shares compounds with Mdm2 MdmX PPI | SaOS-2 full-length luciferase counterscreen, luminescence | inhibition, % at 8 µM | 77% of 6,200 active | AID 504607;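 active means mean inhibition at 8 µM reaching about 37%, which flags the compound as non-specific, limit read from the data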;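 further: p53-null SaOS-2 cells with luciferase driven by a doxycycline-inducible promoter; compound on cells about two nights before reading with doxycycline added after day one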
Rh123 counter: Rhodamine 123 counter-screen of mitochondrial pore hits; shares compounds with MPTP inh; inhibition, % at 10 µM; 78% of 5,000 active; isolated mitochondria, membrane potential, Rhodamine 123 fluorescence; in the data active means inhibition above about 22%;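 further: 0% = DMSO vehicle and 100% = positive control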
The depositor's hits bear a star. A selection: hits, their analogues and other compounds. The true share with any hit is near 6.9%.

How did Cc1nn(Cc2ccc(F)cc2)c(Cl)c1/C=N/NC(=O)c1ccccc1 do in these assays?
MPTP inh: -11.6; CSC inhib: 59.9; Mdm2 MdmX PPI: 0.5; NR3A LBD binder: -1.2; Beta apoptosis: 2.5; SKKanGAS inh: 2.9

Results for Fc1ccc(Nc2nnc(C(F)(F)F)s2)cc1Cl ?
MPTP inh: 75.3*; CSC inhib: 48.3; Mdm2 MdmX PPI: 73.4*; NR3A LBD binder: 5.1; Beta apoptosis: 46.2; SKKanGAS inh: 27.5; Mdm2 MdmX conf: 68.0*; Full FLuc ctr: 57.2*; Rh123 counter: 86.0*

What do the screens show for `O=C(CSc1nc2ccccc2n1CC(=O)N1CCCCC1)N1CCCCC1`?
MPTP inh: 0.5; Mdm2 MdmX PPI: 27.6; NR3A LBD binder: -1.1; Beta apoptosis: 0.4; SKKanGAS inh: 7.8

What do the screens show for `COC(=O)C1CCN(C(=O)COC(=O)/C=C/c2ccc(O)c(OC)c2)CC1`?
MPTP inh: 0.2; CSC inhib: -17.9; Mdm2 MdmX PPI: 6.6; NR3A LBD binder: 0.9; Beta apoptosis: -2.1

What do the screens show for `Cc1nc2cc(NC(=O)c3ccc(Cl)cc3)ccc2n1C`?
MPTP inh: -0.6; CSC inhib: -0.9; Mdm2 MdmX PPI: -107.9; NR3A LBD binder: 4.2; Beta apoptosis: 10.1; SKKanGAS inh: -0.5

How did CC(C)(C)N(NC(=O)Nc1ccc(Cl)c(Cl)c1)C(=O)c1ccccc1 do in these assays?
MPTP inh: 103.9*; Mdm2 MdmX PPI: 86.3*; NR3A LBD binder: 5.0; Beta apoptosis: 23.8; SKKanGAS inh: 43.6; Mdm2 MdmX conf: 66.5*; Full FLuc ctr: 42.6*; Rh123 counter: 96.9*

What do the screens show for `OCCN1CCN(CCCN2c3ccccc3Sc3ccc(C(F)(F)F)cc32)CC1`?
MPTP inh: 86.0*; CSC inhib: 85.5*; Mdm2 MdmX PPI: 60.5*; NR3A LBD binder: 2.0; Beta apoptosis: 11.4; SKKanGAS inh: 8.3; Mdm2 MdmX conf: 26.6; Rh123 counter: -18.1

What do the screens show for `CC(C)[C@@H]1CC[C@@H](C)C[C@H]1OC(=O)C[n+]1cc(-c2ccc(Cl)cc2)n2c1CCCCC2`?
MPTP inh: 64.3*; CSC inhib: 21.9; Mdm2 MdmX PPI: 77.8*; NR3A LBD binder: -1.1; Beta apoptosis: 1.4; SKKanGAS inh: 22.4; Mdm2 MdmX conf: 72.8*; Full FLuc ctr: 28.7; Rh123 counter: 85.6*

How did Fc1ccc([C@@H]2CCNC[C@H]2COc2ccc3c(c2)OCO3)cc1 do in these assays?
MPTP inh: 97.5*; CSC inhib: 5.8; Mdm2 MdmX PPI: 50.6*; NR3A LBD binder: -0.8; SKKanGAS inh: 4.0; Mdm2 MdmX conf: 33.5; Full FLuc ctr: 55.6*; Rh123 counter: -11.2

How did COc1ccc(CN2CCC(C(=O)Nc3ccc(Oc4cccnc4)cc3)CC2)c(C)c1C do in these assays?
MPTP inh: 83.3*; CSC inhib: 44.1; Mdm2 MdmX PPI: 74.5*; NR3A LBD binder: -1.1; Beta apoptosis: -6.3; SKKanGAS inh: 22.5; Mdm2 MdmX conf: 33.8; Full FLuc ctr: 52.7*; Rh123 counter: 91.1*

Results for O=[N+]([O-])c1cc(-c2cnc3ccccc3n2)ccc1Oc1ccc(Br)cc1 ?
MPTP inh: 7.6; CSC inhib: 58.2; Mdm2 MdmX PPI: -3.8; NR3A LBD binder: -9.3; Beta apoptosis: -2.0; SKKanGAS inh: 19.0

Results for Oc1[nH]c2ccccc2c1N=Nc1ccccn1 ?
MPTP inh: -0.9; NR3A LBD binder: 1.3

Results for CCCCNC(=O)C1(C)CCCCN1C(=O)c1ccc2c(c1)C(C)(C)CCC2(C)C (centres undefined) ?
MPTP inh: 0.5

Results for COc1cccc(NC(=O)CSc2nc3ncc(Br)cc3[nH]2)c1 ?
MPTP inh: 5.6; CSC inhib: 69.1; Mdm2 MdmX PPI: 44.5; NR3A LBD binder: 0.1; Beta apoptosis: -4.6; SKKanGAS inh: -2.8

What do the screens show for `O=C(c1ccc(S(=O)(=O)c2ccc(F)cc2)c([N+](=O)[O-])c1)N1CCCCCC1`?
MPTP inh: 78.3*; CSC inhib: 32.6; Mdm2 MdmX PPI: 56.3*; NR3A LBD binder: -11.7; Beta apoptosis: 41.4; SKKanGAS inh: -0.6; Mdm2 MdmX conf: 31.1; Full FLuc ctr: 30.1; Rh123 counter: 67.8*

How did CCOc1ccc(N(CC(=O)N2CCCCC2)S(=O)(=O)c2ccc(Cl)cc2)cc1 do in these assays?
MPTP inh: -1.2; CSC inhib: -14.3; Mdm2 MdmX PPI: 26.0; NR3A LBD binder: -0.9; Beta apoptosis: 1.1; SKKanGAS inh: 2.2

How did Cc1ccc2nc3c(c(Nc4ccc5c(c4)OCCO5)c2c1)CCC3 do in these assays?
MPTP inh: 53.7*; CSC inhib: -0.7; Mdm2 MdmX PPI: 56.1*; NR3A LBD binder: -1.3; Beta apoptosis: 21.1; SKKanGAS inh: 11.7; Mdm2 MdmX conf: 15.1; Rh123 counter: 75.7*

What do the screens show for `Cn1nc(C(F)(F)F)c2cc(C(=O)Nc3ccc(C(F)(F)F)cc3)sc21`?
MPTP inh: 91.2*; CSC inhib: 71.8; Mdm2 MdmX PPI: 60.9*; NR3A LBD binder: 15.4*; Beta apoptosis: 35.3; SKKanGAS inh: 26.3; Mdm2 MdmX conf: 12.2; Rh123 counter: 75.4*

What do the screens show for `CC(=O)NCCc1nc2cc(NC(=O)c3ccc([N+](=O)[O-])cc3)ccc2n1C`?
MPTP inh: 0.3; CSC inhib: 4.8; Mdm2 MdmX PPI: 1.5; NR3A LBD binder: -3.0; Beta apoptosis: -2.4; SKKanGAS inh: -0.9

How did CCOC(=O)CSC1=C(C#N)C(c2ccc(Cl)cc2)CC(=O)N1 (centres undefined) do in these assays?
MPTP inh: 0.4; CSC inhib: -13.7; Mdm2 MdmX PPI: 25.4; NR3A LBD binder: 1.8; Beta apoptosis: -0.1; SKKanGAS inh: 3.0

Results for CCSc1ccc2c(c1)N(CCCN1CCN(C)CC1)c1ccccc1S2 ?
MPTP inh: 95.7*; CSC inhib: 77.5*; Mdm2 MdmX PPI: 60.3*; NR3A LBD binder: -0.6; Beta apoptosis: 7.7; Mdm2 MdmX conf: 21.2; Rh123 counter: -20.0

What do the screens show for `Cc1ccc(S(=O)(=O)c2nnn3c2nc(Nc2cccc(C)c2)c2ccccc23)cc1`?
MPTP inh: 64.8*; CSC inhib: 20.1; Mdm2 MdmX PPI: 53.9*; NR3A LBD binder: 9.3; SKKanGAS inh: -2.2; Mdm2 MdmX conf: 8.6; Rh123 counter: 24.8*

What do the screens show for `CC1(C(=O)NS(=O)(=O)c2ccc(Cl)cc2)CCN1C(=O)Cc1cccs1` (centres undefined)?
MPTP inh: -0.8

High-throughput results deposited in PubChem BioAssay by several laboratories.
